From PubChem BioAssay (NCI)
The panel holds about 83,000 compounds, 20% with a hit somewhere; the sample as a whole holds those more often.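 Compound tested at a single concentration for 48 hours in 96-well plates; a percent growth value below 10 was scored as active.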 Calls of active or inactive are those of the source.

Key:
Assay in all cases: NCI-60 one-dose screen, 48 h (100 = growth as untreated, 0 = no growth, -100 = all killed)
Settings in all cases: 10 µM unless noted
HCT-15 colon = tested on: HCT-15 colon
HT29 colon = tested on: HT29 colon
SNB-19 CNS = tested on: SNB-19 CNS
U251 CNS = tested on: U251 CNS
PC-3 prostate = tested on: PC-3 prostate
SK-MEL-5 melanoma = tested on: SK-MEL-5 melanoma
UACC-62 melanoma = tested on: UACC-62 melanoma
LOX IMVI melanoma = tested on: LOX IMVI melanoma
SK-MEL-28 melanoma = tested on: SK-MEL-28 melanoma
SK-MEL-2 melanoma = tested on: SK-MEL-2 melanoma
EKVX NSCLC = tested on: EKVX NSCLC
SN12C renal = tested on: SN12C renal
UO-31 renal = tested on: UO-31 renal
TK-10 renal = tested on: TK-10 renal
ACHN renal = tested on: ACHN renal
A498 renal = tested on: A498 renal
CCRF-CEM leukemia = tested on: CCRF-CEM leukemia
MOLT-4 leukemia = tested on: MOLT-4 leukemia
CAKI-1 renal = tested on: CAKI-1 renal

Measured: growth

CN1CCN(c2ccc(/C=N/Nc3nc4ccccc4c(=O)n3-c3ccccc3)cc2)CC1
inactive: HCT-15 colon 99.2% | HT29 colon 100% | SNB-19 CNS 105% | U251 CNS 102% | PC-3 prostate 93.2% | SK-MEL-5 melanoma 92.4% | UACC-62 melanoma 101% | LOX IMVI melanoma 122% | SK-MEL-28 melanoma 103% | SK-MEL-2 melanoma 107% | EKVX NSCLC 100% | SN12C renal 103% | UO-31 renal 95.5% | TK-10 renal 91.3% | ACHN renal 108% | A498 renal 89.8% | CCRF-CEM leukemia 105% | MOLT-4 leukemia 104%

Cc1cc2ncc(-c3cc4ccccc4c(N4CCN(C)CC4)n3)nc2cc1C
active: HCT-15 colon -69.7% | HT29 colon -60.4% | U251 CNS -30.9% | UACC-62 melanoma -46.6% | LOX IMVI melanoma -83.8% | SK-MEL-28 melanoma -69.9% | UO-31 renal 4.16% | ACHN renal -42.1% | CCRF-CEM leukemia 1.37% | MOLT-4 leukemia -8.83%
inactive: SNB-19 CNS 73% | PC-3 prostate 57.5% | SK-MEL-5 melanoma 16.2% | EKVX NSCLC 73.8% | SN12C renal 31.5% | TK-10 renal 67.2% | CAKI-1 renal 30.2%

Cc1ccc(CSc2nc(-c3ccc(Cl)cc3)c(C#N)c(N3CCNCC3)n2)cc1
inactive: HCT-15 colon 76.2% | HT29 colon 58.4% | SNB-19 CNS 84.7% | U251 CNS 65.4% | PC-3 prostate 63.5% | SK-MEL-5 melanoma 74.2% | UACC-62 melanoma 105% | LOX IMVI melanoma 52.1% | SK-MEL-28 melanoma 102% | SK-MEL-2 melanoma 115% | EKVX NSCLC 82.2% | SN12C renal 77.8% | UO-31 renal 64.2% | TK-10 renal 99.7% | ACHN renal 82.3% | CAKI-1 renal 64.9% | A498 renal 17.6% | CCRF-CEM leukemia 65.6% | MOLT-4 leukemia 55.5%

CCOC(=O)C1=NNC(c2ccc(Cl)cc2)C1C(=O)N1C(=S)NC(=O)C1CC(C)C (centres undefined)
inactive: HCT-15 colon 105% | HT29 colon 116% | SNB-19 CNS 98.3% | U251 CNS 105% | PC-3 prostate 96.8% | SK-MEL-5 melanoma 106% | UACC-62 melanoma 94.2% | LOX IMVI melanoma 103% | SK-MEL-28 melanoma 103% | SK-MEL-2 melanoma 110% | EKVX NSCLC 84.5% | SN12C renal 99.4% | UO-31 renal 81.4% | TK-10 renal 164% | ACHN renal 93.3% | CAKI-1 renal 85.2% | A498 renal 95% | CCRF-CEM leukemia 100% | MOLT-4 leukemia 89.5%

NC(N)=Nc1ccc(Oc2cccc(Nc3ccc(Cl)c(C(F)(F)F)c3)c2)cn1
active: HCT-15 colon -63.5% | HT29 colon -39.2% | SNB-19 CNS -77% | U251 CNS -82.2% | PC-3 prostate -89.4% | UACC-62 melanoma -78.3% | LOX IMVI melanoma -83.8% | SK-MEL-28 melanoma -28.6% | SK-MEL-2 melanoma -17.7% | EKVX NSCLC -58.5% | SN12C renal -84.4% | ACHN renal 3.16% | CAKI-1 renal -6.78% | A498 renal -7.17% | CCRF-CEM leukemia -7% | MOLT-4 leukemia -39%
inactive: SK-MEL-5 melanoma 26.7% | UO-31 renal 43.3% | TK-10 renal 23.2%

N#C/C(=C\c1ccc(-c2ccc(Cl)cc2Cl)o1)c1ccc(F)cc1
inactive: HCT-15 colon 94.5% | HT29 colon 96.4% | SNB-19 CNS 96.7% | U251 CNS 98.5% | PC-3 prostate 87.8% | SK-MEL-5 melanoma 95.7% | UACC-62 melanoma 71.2% | LOX IMVI melanoma 87.6% | SK-MEL-28 melanoma 102% | EKVX NSCLC 87.4% | SN12C renal 98.6% | UO-31 renal 81.5% | TK-10 renal 138% | ACHN renal 89.9% | CAKI-1 renal 68.8% | CCRF-CEM leukemia 93.7% | MOLT-4 leukemia 93.8%

Nc1ncc(-c2ccc3ncnc(N4CCc5cc(F)c(Cl)cc54)c3c2)cn1
active: LOX IMVI melanoma 9.68% | EKVX NSCLC -9.64% | UO-31 renal 7.96% | TK-10 renal -15% | CAKI-1 renal -9.07% | A498 renal -80.7% | MOLT-4 leukemia -20.9%
inactive: HCT-15 colon 18.2% | HT29 colon 24.1% | SNB-19 CNS 43% | U251 CNS 45% | PC-3 prostate 10.5% | SK-MEL-5 melanoma 29.2% | UACC-62 melanoma 22.2% | SK-MEL-28 melanoma 40.5% | SK-MEL-2 melanoma 17.1% | SN12C renal 17.9% | ACHN renal 13.4%

O=C(NNc1nc2cc(F)ccc2n2c(CN3CCCC3)ccc12)c1cnccn1
active: LOX IMVI melanoma 3.56% | EKVX NSCLC 7.62% | A498 renal -1.87% | CCRF-CEM leukemia 6.67% | MOLT-4 leukemia 1.81%
inactive: HCT-15 colon 23% | HT29 colon 24% | SNB-19 CNS 25.2% | U251 CNS 19.8% | PC-3 prostate 21.4% | SK-MEL-5 melanoma 22.3% | UACC-62 melanoma 17.9% | SK-MEL-28 melanoma 30.8% | SN12C renal 21% | UO-31 renal 18.7% | TK-10 renal 40.2% | ACHN renal 13.3%

O=S(=O)(Nc1ccc2c(c1)OCO2)c1ccc(-c2cnc(C3CC3)o2)cc1
inactive: HCT-15 colon 20.3% | HT29 colon 14% | SNB-19 CNS 38.1% | U251 CNS 27.4% | PC-3 prostate 37.9% | SK-MEL-5 melanoma 30% | UACC-62 melanoma 33.2% | SK-MEL-28 melanoma 51.2% | SK-MEL-2 melanoma 53.5% | EKVX NSCLC 43.2% | SN12C renal 36.8% | UO-31 renal 45.5% | TK-10 renal 73.8% | ACHN renal 43.6% | CAKI-1 renal 40.8% | CCRF-CEM leukemia 27% | MOLT-4 leukemia 31.5%

O=S(=O)(Nc1ccc(I)cc1Cl)c1ccc(-c2cnc(C3CC3)o2)cc1
inactive: HCT-15 colon 30.7% | HT29 colon 15.9% | SNB-19 CNS 45.9% | U251 CNS 35.2% | PC-3 prostate 34% | SK-MEL-5 melanoma 40.2% | UACC-62 melanoma 39% | SK-MEL-28 melanoma 53.8% | SK-MEL-2 melanoma 71.6% | EKVX NSCLC 54.2% | SN12C renal 42.5% | UO-31 renal 50.9% | TK-10 renal 89.3% | ACHN renal 49.2% | CAKI-1 renal 39.1% | CCRF-CEM leukemia 25.2% | MOLT-4 leukemia 45%

N#Cc1cccc(CN2CCC3=C(C2)C(=O)N(Cc2ccc(Cl)cc2)C2=NCCCN23)c1
inactive: HCT-15 colon 16.6% | HT29 colon 28% | SNB-19 CNS 21.8% | U251 CNS 23.7% | PC-3 prostate 24% | UACC-62 melanoma 25% | LOX IMVI melanoma 43.8% | SK-MEL-28 melanoma 44.8% | SK-MEL-2 melanoma 26.4% | EKVX NSCLC 29% | SN12C renal 22.1% | UO-31 renal 37.4% | TK-10 renal 60.4% | ACHN renal 38.4% | A498 renal 15.4% | CCRF-CEM leukemia 37.1% | MOLT-4 leukemia 48.3%
active: SK-MEL-5 melanoma 8.1%

Cc1ccc(-c2nnc(SCc3ccc(O)c4ncccc34)n2-c2ccccc2)cc1
active: HCT-15 colon 6.13% | SNB-19 CNS 9.09% | U251 CNS -2.5% | PC-3 prostate 5.96% | SK-MEL-5 melanoma -28.2% | UACC-62 melanoma -27.7% | LOX IMVI melanoma 3.35% | UO-31 renal -12.8% | TK-10 renal 7.85% | ACHN renal 8.47% | CAKI-1 renal 9.59% | CCRF-CEM leukemia 8.76% | MOLT-4 leukemia 8.15%
inactive: HT29 colon 36% | SK-MEL-28 melanoma 23% | EKVX NSCLC 10.7% | SN12C renal 15.1% | A498 renal 26%
